# “And” between values parts separate entries of the source, which are not always exact repeats. Equal entries are not always repeated. Results filed as inconclusive are left out. Unmarked numbers belong to inactive results. The source made the active and inactive calls. Calls come from the whole dose curve; as a rule, active = well fitted curve in the direction sought with a large enough effect; inconclusive = small, poorly fitted or top-dose-only effect, or another doubt; inactive = no such curve, though single readings can be large; an effect the other way counts as inactive or inconclusive.
# Target: Cytochrome P450 3A7 (Homo sapiens) (UniProt P24462)
# Sequence (P24462 whole entry, looked up): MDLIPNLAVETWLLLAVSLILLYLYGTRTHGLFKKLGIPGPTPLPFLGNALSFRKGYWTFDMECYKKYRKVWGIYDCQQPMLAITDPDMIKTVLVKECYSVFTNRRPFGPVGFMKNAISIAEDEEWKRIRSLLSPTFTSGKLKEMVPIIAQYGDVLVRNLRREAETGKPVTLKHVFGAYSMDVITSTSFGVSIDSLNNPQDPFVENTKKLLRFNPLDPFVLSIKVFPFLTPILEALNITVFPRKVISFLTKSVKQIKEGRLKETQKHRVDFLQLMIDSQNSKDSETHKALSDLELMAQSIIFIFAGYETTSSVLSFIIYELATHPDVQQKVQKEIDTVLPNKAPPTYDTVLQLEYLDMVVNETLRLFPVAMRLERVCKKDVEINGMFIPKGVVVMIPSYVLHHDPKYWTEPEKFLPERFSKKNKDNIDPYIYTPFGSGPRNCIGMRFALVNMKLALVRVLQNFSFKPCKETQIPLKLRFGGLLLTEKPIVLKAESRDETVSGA
# Test: Cytochrome P450 family 3 subfamily A member 7 (CYP3A7) small molecule antagonists: luciferase biochemical qHTS assay (AID 1963596); for activity change, negative = inhibition: % is set by controls: 0 for no effect and ±100 for the full control effect
# Settings: P450-Glo CYP3A7 enzyme luminescence, 1 h; series mostly up to 57.4 µM; activity change, negative = inhibition: at the top concentration
# Method in brief: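 Recombinant CYP3A7 P450-Glo luminescent assay: enzyme-proluciferin substrate mix preincubated with compound 10 min at room temperature, reaction started with NADPH regeneration system for 1 h. Luciferin detected by luminescence; ketoconazole as positive control.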
# Note: nearly all actives have a fitted effect of over 40% in size.
# Potency is the fitted concentration of half-maximal effect.
SMILES,"activity change, negative = inhibition",Potency
N#Cc1ccc2[nH]c(O)c(-c3ccc(CN4CCOCC4)cn3)c2c1,0%,–
FC(F)(F)c1nnc2c(Sc3ccccc3)nc3ccc(Cl)cc3n12,-3.55%,–
CCOC(=O)N1CCC(N2CCC[C@@H](NC(=O)c3ccccc3C)C2)CC1,-7.9%,–
O=C(O)CC1CCC(c2ccc(-c3ccc4nc(C(=O)NCc5ccc(OC(F)(F)F)cc5)cn4c3)cc2)CC1 (stereo not given),-1.28%,–
Nc1c(CC(=O)O)cccc1C(=O)c1ccc(Br)cc1,-9.68%,–
Nc1nc(N)c(N=O)c(OCC2CCCCC2)n1,-4.9%,–
COc1ccnc(CCc2nc3ncccc3[nH]2)c1,0%,–
COc1cc(CCc2cc(NC(=O)c3ccc(N4CC(C)NC(C)C4)cc3)n[nH]2)cc(OC)c1 (stereo not given),0%,–
N#Cc1cc(F)cc(-c2nc(-c3ccccn3)no2)c1,-21.9%,–
Cc1cc(F)ccc1-c1nc(NCCN=C(N)NC#N)nc2c1ccc(=O)n2-c1c(F)cccc1F,0%,–
CC(C)c1cccc(C(C)C)c1NC(=O)Nc1ccc(Sc2ccc([N+](=O)[O-])cc2)cc1,0.621%,–
COc1ccc(C2(CNC(=O)c3ccc(NC(=O)c4ccco4)cc3)CCOCC2)cc1,4.84%,–
COc1cccc(OC)c1-c1ccc(C[C@H](NC(=O)c2c(Cl)cccc2Cl)C(=O)O)cc1,-20.7%,–
COCCCNCC1COc2ccccc2O1 (stereo not given),0.747%,–
O=C(Nc1nc2ccccc2n1CCc1ccccc1)c1ccccc1,10.4%,–
COc1ccc(CCCN2CCC(COC(c3ccccc3)c3ccccc3)CC2)cc1,0%,–
CCCOc1ccccc1-c1nc2n[nH]nc2c(=O)[nH]1,13.1%,–
O=C(O)[C@H]1Cc2ccccc2CN1,2.34% [at 11.5 µM],–
CCNC(=O)Nc1ccc(-c2nc3c(c(N4CCOC[C@@H]4C)n2)CCN(c2ncccn2)C3)cc1,0%,–
Cc1cc(Nc2ncc3cc(-c4c(Cl)cccc4Cl)c(=O)n(C)c3n2)ccc1F,0.0057%,–

SMILES,"activity change, negative = inhibition",Potency
CCN(CC)Cc1ccc(C(=O)N(CCc2ccccc2OC)[C@@H]2CCNC2)cc1,-9.91%,–
O=C1N(CC2CCCCN2)CCN1c1ccccc1 (stereo not given),-18.1%,–
CC(=O)SCC(=O)c1ccc(NS(=O)(=O)c2ccc(OCCCN(C)C)cc2)nc1,-13.5%,–
FC(F)(F)Oc1ccc(-c2ccc3nnc(C(F)(F)F)n3c2)cc1,1.89%,–
CC[C@H]1OC(=O)C[C@@H](O)[C@H](C)[C@@H](O[C@@H]2O[C@H](C)[C@@H](O)[C@H](N(C)C)[C@H]2O)[C@@H](CCN2C[C@H](C)C[C@H](C)C2)C[C@@H](C)C(=O)/C=C/C(C)=C/[C@@H]1CO[C@@H]1O[C@H](C)[C@@H](O)[C@@H](OC)[C@H]1OC,-1.65%,–
COC(=O)c1cc(S(N)(=O)=O)ccc1OC,-13.2%,–
CCOC(=O)N1CCC(NCCNC(=O)c2ccccc2C)CC1,1.42%,–
O=C1NC(=Nc2ccccc2F)S/C1=C\c1ccc(C(=O)O)cc1,-26.4%,–
CCOC(=O)N1CCC(CN(Cc2ccc(Cl)cc2)Cc2ccc([N+](=O)[O-])s2)C1 (stereo not given),-3.34%,–
O=C(c1ccccn1)c1cnn2c(-c3ccncc3)ccnc12,13.5%,–
CN1CCC(Nc2nc(Nc3ccc(Oc4ccccc4)cc3)c3c(=O)[nH]cc(Br)c3n2)CC1,–,6.74 µM (active)
Cc1nc(NC(=O)N2CCC[C@H]2C(N)=O)sc1-c1ccnc(C(C)(C)C(F)(F)F)c1,-1.35%,–
CN[C@H](CNC(=O)N1CCC[C@@H]([C@@H](OCCNC(=O)OC)c2cccc(Cl)c2)C1)C[C@H]1CCCOC1,-16.9%,–
C(#Cc1cccc(CN2CCOCC2)c1)CCN1CCCCC1,-2.92%,–
CCc1cc(CN2CC(C(=O)O)C2)sc1-c1noc(-c2ccc(Oc3ccccc3)cc2)n1,0.127% [at 23.9 µM],–
CCOCc1cc(OC)c(-c2ccc(C[C@H](NC(=O)c3c(F)cccc3F)C(=O)O)cc2)c(OC)c1,-21.6%,–
CN(C)c1ccc(C2O[C@@H](c3ccccc3)C[C@H](c3ccccc3)O2)cc1 (stereo not given in full),-14.6%,–
CNC(=O)c1cnn(-c2nc(N)c3ncn([C@@H]4O[C@H](CO)[C@@H](O)[C@H]4O)c3n2)c1,-3.83%,–
C[C@@H](NC(=O)C(=O)c1c[nH]c2ccc([N+](=O)[O-])cc12)c1ccccc1,0%,–
CC(C)(C)C1CCN(C(=O)n2ncc(C(O)(c3ccccc3)c3ccccc3)n2)CC1,18.1%,–

# Tested on: not listed separately
# Test: Viability qHTS for spleen associated tyrosine kinase inhibitor (SYKi) naive MV4-11 cells (AID 1963823)
# Settings: MV4-11 AML viability, CellTiter-Glo luminescence, 72 h; series mostly up to 45 µM; viability (% of control): at the top concentration
# Method in brief: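 SYKi-naive MV4-11 AML cells, 500 per well, were exposed to library compounds for 72 hr at 37 C, 5% CO2. Viability was then read by CellTiter-Glo luminescence after 10 min at room temperature.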
SMILES,viability (% of control),Potency
N#Cc1ccc2[nH]c(O)c(-c3ccc(CN4CCOCC4)cn3)c2c1,76.6%,–
FC(F)(F)c1nnc2c(Sc3ccccc3)nc3ccc(Cl)cc3n12,–,1.46 µM (active)
CCOC(=O)N1CCC(N2CCC[C@@H](NC(=O)c3ccccc3C)C2)CC1,–,16.4 µM (active)
O=C(O)CC1CCC(c2ccc(-c3ccc4nc(C(=O)NCc5ccc(OC(F)(F)F)cc5)cn4c3)cc2)CC1 (stereo not given),63.9%,–
Nc1c(CC(=O)O)cccc1C(=O)c1ccc(Br)cc1,66.4%,–
Nc1nc(N)c(N=O)c(OCC2CCCCC2)n1,–,6.51 µM (active) and 6.61 µM (active)
COc1ccnc(CCc2nc3ncccc3[nH]2)c1,69.9%,–
COc1cc(CCc2cc(NC(=O)c3ccc(N4CC(C)NC(C)C4)cc3)n[nH]2)cc(OC)c1 (stereo not given),–,0.82 µM (active)
N#Cc1cc(F)cc(-c2nc(-c3ccccn3)no2)c1,80.7%,–
Cc1cc(F)ccc1-c1nc(NCCN=C(N)NC#N)nc2c1ccc(=O)n2-c1c(F)cccc1F,–,14.6 µM (active)
CC(C)c1cccc(C(C)C)c1NC(=O)Nc1ccc(Sc2ccc([N+](=O)[O-])cc2)cc1,–,7.31 µM (active)
COc1ccc(C2(CNC(=O)c3ccc(NC(=O)c4ccco4)cc3)CCOCC2)cc1,76.4%,–
COc1cccc(OC)c1-c1ccc(C[C@H](NC(=O)c2c(Cl)cccc2Cl)C(=O)O)cc1,90.1%,–
COCCCNCC1COc2ccccc2O1 (stereo not given),66.8%,–
O=C(Nc1nc2ccccc2n1CCc1ccccc1)c1ccccc1,4.31%,–
COc1ccc(CCCN2CCC(COC(c3ccccc3)c3ccccc3)CC2)cc1,–,10.3 µM (active)
CCCOc1ccccc1-c1nc2n[nH]nc2c(=O)[nH]1,74.2%,–
O=C(O)[C@H]1Cc2ccccc2CN1,95.6% [at 4.97 µM],–
CCNC(=O)Nc1ccc(-c2nc3c(c(N4CCOC[C@@H]4C)n2)CCN(c2ncccn2)C3)cc1,–,0.13 µM (active)
Cc1cc(Nc2ncc3cc(-c4c(Cl)cccc4Cl)c(=O)n(C)c3n2)ccc1F,–,0.461 µM (active)

SMILES,viability (% of control),Potency
CCN(CC)Cc1ccc(C(=O)N(CCc2ccccc2OC)[C@@H]2CCNC2)cc1,–,3.17 µM (active)
O=C1N(CC2CCCCN2)CCN1c1ccccc1 (stereo not given),73.7%,–
CC(=O)SCC(=O)c1ccc(NS(=O)(=O)c2ccc(OCCCN(C)C)cc2)nc1,–,2.59 µM (active)
FC(F)(F)Oc1ccc(-c2ccc3nnc(C(F)(F)F)n3c2)cc1,45.6%,–
CC[C@H]1OC(=O)C[C@@H](O)[C@H](C)[C@@H](O[C@@H]2O[C@H](C)[C@@H](O)[C@H](N(C)C)[C@H]2O)[C@@H](CCN2C[C@H](C)C[C@H](C)C2)C[C@@H](C)C(=O)/C=C/C(C)=C/[C@@H]1CO[C@@H]1O[C@H](C)[C@@H](O)[C@@H](OC)[C@H]1OC,68.2%,–
COC(=O)c1cc(S(N)(=O)=O)ccc1OC,90.8%,–
CCOC(=O)N1CCC(NCCNC(=O)c2ccccc2C)CC1,61.7%,–
O=C1NC(=Nc2ccccc2F)S/C1=C\c1ccc(C(=O)O)cc1,81.5%,–
CCOC(=O)N1CCC(CN(Cc2ccc(Cl)cc2)Cc2ccc([N+](=O)[O-])s2)C1 (stereo not given),–,10.3 µM (active)
O=C(c1ccccn1)c1cnn2c(-c3ccncc3)ccnc12,65%,–
CN1CCC(Nc2nc(Nc3ccc(Oc4ccccc4)cc3)c3c(=O)[nH]cc(Br)c3n2)CC1,0.873%,–
Cc1nc(NC(=O)N2CCC[C@H]2C(N)=O)sc1-c1ccnc(C(C)(C)C(F)(F)F)c1,–,13 µM (active)
CN[C@H](CNC(=O)N1CCC[C@@H]([C@@H](OCCNC(=O)OC)c2cccc(Cl)c2)C1)C[C@H]1CCCOC1,69.4%,–
C(#Cc1cccc(CN2CCOCC2)c1)CCN1CCCCC1,60.7%,–
CCc1cc(CN2CC(C(=O)O)C2)sc1-c1noc(-c2ccc(Oc3ccccc3)cc2)n1,5.54% [at 17.3 µM],–
CCOCc1cc(OC)c(-c2ccc(C[C@H](NC(=O)c3c(F)cccc3F)C(=O)O)cc2)c(OC)c1,76.7%,–
CN(C)c1ccc(C2O[C@@H](c3ccccc3)C[C@H](c3ccccc3)O2)cc1 (stereo not given in full),68.5%,–
CNC(=O)c1cnn(-c2nc(N)c3ncn([C@@H]4O[C@H](CO)[C@@H](O)[C@H]4O)c3n2)c1,45.2%,–
C[C@@H](NC(=O)C(=O)c1c[nH]c2ccc([N+](=O)[O-])cc12)c1ccccc1,60.2%,–
CC(C)(C)C1CCN(C(=O)n2ncc(C(O)(c3ccccc3)c3ccccc3)n2)CC1,–,20.6 µM (active)
